Test results reported in PubChem BioAssay (Tox21).
Records with an inconclusive call do not appear. Activity calls are given as the source filed them. Unless noted, calls follow the shape of the full dose curve.

Tests used:
[1] = Nuclear factor erythroid 2-related factor 2/antioxidant responsive element (Nrf2/ARE) small molecule agonists: qHTS cell viability counter screen in human keratinocytes (AID 1919968; active = well fitted curve in the direction sought with a large enough effect in the repeat runs; an effect the other way counts as inactive or inconclusive; also: nearly all actives have a fitted effect of over 55% in size)
How it was run: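 HaCaT ARE reporter line, 1,500 cells/well; 5 h settle, 37 C/5% CO2; cpd in DMSO pinned; 23 h exposure; CellTiter-Fluor, 1 h; fluorescence.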

[2] = biological target: Gonadotropin-releasing hormone receptor (Homo sapiens) (UniProt P30968); test: Human gonadotropin-releasing hormone receptor (GnRHR) small molecule agonists, calcium flux assay in GnRHR-HEK293 cells (AID 1920063); also: nearly all actives have a fitted effect of over 35% in size
How it was run: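 GnRHR-HEK293, 1500 cells/well, 18 h 37 C/5% CO2; Ca dye 1 h 37 C; cpd pinned (DMSO), agonist mode; kinetic FL 480/540, 3 min, 1 s reads; 15 conc, n=3.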

[3] = biological target: KiSS-1 receptor (Homo sapiens) (UniProt Q969F8); test: Human kisspeptin (KISS1R) small molecule agonists, calcium flux assay in KISS1R-HEK293 cells (AID 1920064; active = well fitted curve in the direction sought with a large enough effect in the repeat runs; an effect the other way counts as inactive or inconclusive)
How it was run: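 Stable human KISS1R HEK293 line; 18 h plating, 37 C/5% CO2; calcium dye 1 h 37 C; compound pin transfer; kinetic fluorescence Ex/Em 480/540, 3 min.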

[4] = G protein-coupled receptor (GPCR) small molecule agonists, calcium flux assay: HEK293 wild type cell line counter screen (AID 1920065)
How it was run: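 Kinetic fluorescence at Ex/Em 480/540, recorded every second over 3 min, served as the read-out after compound addition. Each compound was tested at 15 concentrations in triplicate on cells pre-loaded with calcium dye for 1 h.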

[5] = p53 small molecule agonists, cell-based qHTS assay with rat liver microsomes (AID 1963578)
How it was run: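 Metabolic activation is supplied by rat liver microsomes with NADPH (each 0.5 mg/mL final). p53RE-bla cells incubate with compound 16 h at 37 C; reporter activity is measured by LiveBLAzer fluorescence.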

[6] = p53 small molecule agonists, cell-based qHTS assay with human liver microsomes: qHTS cell viability counter screen (AID 1963579); also: nearly all actives have a fitted effect of over 45% in size
How it was run: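 After the 460/530 nm beta-lactamase read, CellTiter-Glo was added to the same wells and luminescence measured after 30 min at room temperature, giving viability of p53RE-bla cells treated 16 h with compounds plus microsomes and NADPH.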

[7] = p53 small molecule agonists, cell-based qHTS assay with rat liver microsomes: qHTS cell viability counter screen (AID 1963580); also: nearly all actives have a fitted effect of over 45% in size
How it was run: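 p53RE-bla HCT-116 cells were exposed 16 h at 37 C to compounds with rat liver microsomes (0.5 mg/mL) and NADPH (0.5 mg/mL). Viability was measured in the same wells as ATP content by CellTiter-Glo luminescence.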

[8] = p53 small molecule agonists, cell-based qHTS assay (AID 1963582; active = well fitted activation curve with a large enough effect in the signal ratio in the repeat runs, not every such curve was filed as active; the % refers to the signal ratio; also: potency is read from the fitted curve at half-maximal effect)
How it was run: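 Reporter line: p53RE-bla. Pre-incubation 5 h, 37 C, 5% CO2; compound (DMSO, pin tool) 16 h, 37 C; B/G FRET substrate 2 h RT; fluorescence intensity read.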

[9] = biological target: 5-hydroxytryptamine receptor 2A (Homo sapiens) (UniProt P28223); test: 5-hydroxytryptamine receptor 2A (HTR2A) small molecule agonists, cell-based qHTS assay (AID 1963587); also: nearly all actives have a fitted effect of over 30% in size
How it was run: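 CHO cells stably expressing human HTR2A, plated 18 h, loaded with calcium dye 1 h at 37 C. Agonist mode: compounds added and intracellular calcium fluorescence recorded kinetically for 2 min at 1 sec intervals.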

[10] = biological target: Muscarinic acetylcholine receptor M1 (Homo sapiens) (UniProt P11229); test: Cholinergic receptor muscarinic 1 (CHRM1) small molecule antagonists, cell-based qHTS assay (AID 1963588); also: nearly all actives have a fitted effect of over 40% in size
How it was run: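 CHRM1-CHO calcium-flux assay, antagonist mode. Cells were seeded 18 h, dye-loaded 1 h at 37 C and given compound for 5 min at RT, then acetylcholine was added at 50nM. FDSS fluorescence was read 3 min; 15 concentrations, three runs.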

[11] = biological target: Muscarinic acetylcholine receptor M1 (Homo sapiens) (UniProt P11229); test: Cholinergic receptor muscarinic 1 (CHRM1) small molecule agonists, cell-based qHTS assay (AID 1963589); also: nearly all actives have a fitted effect of over 35% in size
How it was run: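 Human M1 in stable CHO line; 18 h plating, 1 h dye load 37 C; cpd added (agonist mode); Ca2+ fluorescence kinetic read, 1 s intervals; 15 conc, 3 runs.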

[12] = biological target: Beta-2 adrenergic receptor (Homo sapiens) (UniProt P07550); test: Adrenergic beta2 receptor (ADRB2) small molecule antagonists, cell-based qHTS assay (AID 1963592); also: series mostly up to about 92 µM; nearly all actives have a fitted effect of over 50% in size
How it was run: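 Cells (CHO, stable ADRB2 overexpression) incubated 18-20hr at 37C; compounds added from DMSO; agonist mix (1nM isoproterenol, 100uM IBMX, 25uM Ro-20-1724) added; 0.5hr RT; d2-cAMP and anti-cAMP-cryptate added; 1hr RT; 665/615 nm read.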

[13] = biological target: D(2) dopamine receptor (Homo sapiens) (UniProt P14416); test: Dopamine D2 receptor (DRD2) small molecule agonists, cell-based qHTS assay (AID 1963594); also: nearly all actives have a fitted effect of over 35% in size
How it was run: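 HEK293 cells stably expressing human DRD2, pre-treated with PDE inhibitor Ro20-1724 (0.1 mM final) and compound 10 min at room temperature, then stimulated with NKH477 (200nM […]) for 30 min. cAMP read by HTRF (665/620 nm).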

[14] = p53 small molecule agonists, cell-based qHTS assay: qHTS cell viability counter screen (AID 1963581); also: nearly all actives have a fitted effect of over 45% in size
How it was run: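 HCT-116 p53RE-bla cells, 4,000/well, plated 5 h before compound pin transfer; 16 h at 37 C; bla substrate 2 h RT; then CellTiter-Glo, 30 min RT, luminescence.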

[15] = biological target: 5-hydroxytryptamine receptor 2A (Homo sapiens) (UniProt P28223); test: 5-hydroxytryptamine receptor 2A (HTR2A) small molecule antagonists, cell-based qHTS assay (AID 1963586); also: nearly all actives have a fitted effect of over 45% in size
How it was run: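 Antagonist-mode intracellular calcium assay: DOI (4 nM) added after 5 min compound pre-incubation at room temperature to dye-loaded HTR2A-CHO cells. Fluorescence followed for 3 min, sampled every second.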

[16] = cAMP Responsive Elements (CRE) small molecule agonists, cell-based qHTS assay (AID 1963590)
How it was run: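 HEK 293T CRE-bla, 2,000 cells/well, 18 h preincubation 37 C/5% CO2; cpds (DMSO) pinned, 3 h; LiveBLAzer B/G FRET substrate, 2 h RT.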

[17] = cAMP Responsive Elements (CRE) small molecule antagonists, cell-based qHTS assay (AID 1963591; active = well fitted inhibition curve with a large enough effect in the signal ratio in the repeat runs, not every such curve was filed as active; the % refers to the signal ratio)
How it was run: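 Beta-lactamase reporter read by FRET substrate (LiveBLAzer B/G) after 2 h at room temperature. CRE-bla HEK293T cells had received compound plus 0.25 uM (final) NKH477 for 3 h at 37 °C.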

[18] = biological target: D(2) dopamine receptor (Homo sapiens) (UniProt P14416); test: Dopamine D2 receptor (DRD2) small molecule antagonists, cell-based qHTS assay (AID 1963595; active = well fitted inhibition curve with a large enough effect in the signal ratio in the repeat runs, with a control signal flat; the % refers to the signal ratio)
How it was run: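 HEK293 cells stably expressing DRD2 were preincubated with 0.1 mM Ro20-1724, then with compound for 10 min at room temperature. Cells were stimulated with 200 nM NKH477 plus 12 nM quinpirole for 30 min, and cAMP was read by HTRF.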

[19] = biological target: Beta-2 adrenergic receptor (Homo sapiens) (UniProt P07550); test: Adrenergic beta2 receptor (ADRB2) small molecule agonists, cell-based qHTS assay (AID 1963593);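 also: CHO cells stably overexpressing human ADRB2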
How it was run: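 CHO cells stably over-expressing ADRB2 were plated overnight at 37C, then dosed with compounds plus a stimulation mix containing 100uM IBMX and 25uM Ro-20-1724 for 0.5hr at room temperature. cAMP was measured by HTRF competition, 1hr.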
% is scaled to controls: 0 for no effect and ±100 for the full control effect.

Sequence of D(2) dopamine receptor (Homo sapiens) (P14416 whole entry, looked up): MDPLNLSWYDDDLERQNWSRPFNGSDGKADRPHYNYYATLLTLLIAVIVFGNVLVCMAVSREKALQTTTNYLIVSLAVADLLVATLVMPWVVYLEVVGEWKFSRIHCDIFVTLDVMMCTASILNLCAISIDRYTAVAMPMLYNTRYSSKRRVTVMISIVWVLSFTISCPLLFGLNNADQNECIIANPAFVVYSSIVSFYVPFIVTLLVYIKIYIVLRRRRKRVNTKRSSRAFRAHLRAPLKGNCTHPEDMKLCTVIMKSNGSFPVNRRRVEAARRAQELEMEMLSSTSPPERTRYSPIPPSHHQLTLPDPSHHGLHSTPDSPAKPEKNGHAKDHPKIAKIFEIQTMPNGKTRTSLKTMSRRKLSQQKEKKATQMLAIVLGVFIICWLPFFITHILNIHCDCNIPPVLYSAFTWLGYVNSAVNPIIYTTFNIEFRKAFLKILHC
Sequence of Muscarinic acetylcholine receptor M1 (Homo sapiens) (P11229 whole entry, looked up): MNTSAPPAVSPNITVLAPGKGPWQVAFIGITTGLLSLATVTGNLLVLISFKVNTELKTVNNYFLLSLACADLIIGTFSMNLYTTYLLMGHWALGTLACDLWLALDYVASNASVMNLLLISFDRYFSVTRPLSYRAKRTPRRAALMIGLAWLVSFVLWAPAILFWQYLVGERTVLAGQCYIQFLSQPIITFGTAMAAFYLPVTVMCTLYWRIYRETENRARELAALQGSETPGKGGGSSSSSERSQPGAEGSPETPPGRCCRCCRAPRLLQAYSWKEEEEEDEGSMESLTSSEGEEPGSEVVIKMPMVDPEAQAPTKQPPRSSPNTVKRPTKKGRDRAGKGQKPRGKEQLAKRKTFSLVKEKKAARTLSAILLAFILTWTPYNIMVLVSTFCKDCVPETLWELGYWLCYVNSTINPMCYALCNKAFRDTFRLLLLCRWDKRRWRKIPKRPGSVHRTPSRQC
Sequence of Gonadotropin-releasing hormone receptor (Homo sapiens) (P30968 whole entry, looked up): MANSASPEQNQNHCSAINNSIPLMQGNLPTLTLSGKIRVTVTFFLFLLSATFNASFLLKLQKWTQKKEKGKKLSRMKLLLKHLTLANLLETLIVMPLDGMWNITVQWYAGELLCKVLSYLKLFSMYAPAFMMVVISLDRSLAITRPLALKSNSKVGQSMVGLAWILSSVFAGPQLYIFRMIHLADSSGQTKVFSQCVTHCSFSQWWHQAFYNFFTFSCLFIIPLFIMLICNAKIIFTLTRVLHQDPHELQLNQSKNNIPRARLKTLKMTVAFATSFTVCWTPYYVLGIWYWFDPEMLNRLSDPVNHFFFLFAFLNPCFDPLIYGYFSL
Sequence of 5-hydroxytryptamine receptor 2A (Homo sapiens) (P28223 whole entry, looked up): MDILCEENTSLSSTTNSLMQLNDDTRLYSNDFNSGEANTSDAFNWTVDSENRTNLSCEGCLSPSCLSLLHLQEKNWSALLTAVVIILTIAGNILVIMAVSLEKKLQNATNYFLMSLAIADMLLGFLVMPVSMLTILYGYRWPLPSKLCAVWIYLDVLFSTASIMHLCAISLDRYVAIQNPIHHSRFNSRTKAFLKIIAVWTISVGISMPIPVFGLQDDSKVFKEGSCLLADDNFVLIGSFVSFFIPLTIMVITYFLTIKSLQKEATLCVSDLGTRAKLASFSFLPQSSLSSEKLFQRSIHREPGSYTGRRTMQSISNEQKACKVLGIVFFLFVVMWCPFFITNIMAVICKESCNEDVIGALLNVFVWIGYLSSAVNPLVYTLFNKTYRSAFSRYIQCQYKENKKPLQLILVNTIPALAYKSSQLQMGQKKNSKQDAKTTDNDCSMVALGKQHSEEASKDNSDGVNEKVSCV
Sequence of KiSS-1 receptor (Homo sapiens) (Q969F8 whole entry, looked up): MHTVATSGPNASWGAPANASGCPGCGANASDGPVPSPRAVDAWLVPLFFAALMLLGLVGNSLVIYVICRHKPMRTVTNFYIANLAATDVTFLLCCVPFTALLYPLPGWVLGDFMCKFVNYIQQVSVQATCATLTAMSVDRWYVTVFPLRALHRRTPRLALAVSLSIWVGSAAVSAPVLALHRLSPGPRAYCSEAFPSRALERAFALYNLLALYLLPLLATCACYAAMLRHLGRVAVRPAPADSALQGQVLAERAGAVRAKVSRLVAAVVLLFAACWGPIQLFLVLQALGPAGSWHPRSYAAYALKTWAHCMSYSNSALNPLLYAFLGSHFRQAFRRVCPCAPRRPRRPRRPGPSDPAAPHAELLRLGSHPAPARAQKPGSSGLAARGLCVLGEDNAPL
Sequence of Beta-2 adrenergic receptor (Homo sapiens) (P07550 whole entry, looked up): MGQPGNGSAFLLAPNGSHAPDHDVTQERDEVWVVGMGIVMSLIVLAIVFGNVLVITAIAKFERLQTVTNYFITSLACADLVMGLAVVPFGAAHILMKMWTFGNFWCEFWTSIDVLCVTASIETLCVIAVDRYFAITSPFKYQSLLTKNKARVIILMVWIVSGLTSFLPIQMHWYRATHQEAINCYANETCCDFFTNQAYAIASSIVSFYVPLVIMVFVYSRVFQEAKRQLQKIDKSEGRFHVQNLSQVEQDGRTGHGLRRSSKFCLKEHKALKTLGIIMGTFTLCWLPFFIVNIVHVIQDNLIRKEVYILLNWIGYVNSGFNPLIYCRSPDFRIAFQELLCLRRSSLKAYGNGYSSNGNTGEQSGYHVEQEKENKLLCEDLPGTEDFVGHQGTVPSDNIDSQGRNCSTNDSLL

O=C(O)Cc1cc(I)c(Oc2ccc(O)c(I)c2)c(I)c1
active: Potency [8] 11.5 µM
inactive: Potency [1] | Potency [2] | Potency [3] | Potency [4] | Potency [5] | Potency [6] | Potency [7] | Potency [9] | Potency [10] | Potency [11] | Potency [12] | Potency [13]

Cc1oc(=O)oc1CN1CCN(c2cc3c(cc2F)c(=O)c(C(=O)O)c2n3C(C)S2)CC1 (configuration not stated)
inactive: Potency [1] | Potency [2] | Potency [3] | Potency [4] | Potency [6] | Potency [7] | Potency [14] | Potency [15] | Potency [9] | Potency [10] | Potency [11]

NCCN1CCOCC1
inactive: Potency [1] | Potency [2] | Potency [3] | Potency [4] | Potency [5] | Potency [7] | Potency [14] | Potency [8] | Potency [15] | Potency [9] | Potency [11] | Potency [16] | Potency [17] | Potency [13]

Cc1ccccc1C(=O)Nc1ccc(C(=O)N2CCCC(O)c3cc(Cl)ccc32)c(C)c1 (configuration not stated)
inactive: Potency [1] | Potency [2] | Potency [3] | Potency [4] | Potency [5] | Potency [6] | Potency [7] | Potency [14] | Potency [9] | Potency [10] | Potency [11] | Potency [16] | Potency [17] | Potency [12] | Potency [13] | Potency [18]

CCc1cc(C2=C(C(=O)O)N(c3ccccc3C(F)(F)F)S(=O)(=O)c3ccccc32)cc2c1OCO2
inactive: Potency [1] | Potency [2] | Potency [3] | Potency [4] | Potency [5] | Potency [6] | Potency [7] | Potency [14] | Potency [15] | Potency [9] | Potency [10] | Potency [11] | Potency [12] | Potency [18]

Cc1c(N)c(=O)n(-c2ccccc2)n1C
inactive: Potency [1] | Potency [2] | Potency [3] | Potency [4] | Potency [6] | Potency [7] | Potency [14] | Potency [15] | Potency [9] | Potency [10] | Potency [11] | Potency [16] | Potency [17] | Potency [12] | Potency [19] | Potency [13] | Potency [18]

O=C(N[C@H](CO)[C@H](O)c1ccc([N+](=O)[O-])cc1)C(Cl)Cl
inactive: Potency [1] | Potency [2] | Potency [3] | Potency [4] | Potency [5] | Potency [7] | Potency [14] | Potency [16] | Potency [17] | Potency [12] | Potency [18]

NC[C@H]1O[C@H](O[C@H]2[C@H](O)[C@@H](O[C@H]3O[C@H](CO)[C@@H](O)[C@H](N)[C@H]3O)[C@H](N)C[C@@H]2N)[C@H](O)[C@@H](O)[C@@H]1O
inactive: activity change, negative = cytotoxicity [1] 2.11% [at 8.39 µM] | activity change [2] -0.795% [at 5.22 µM, hits give high values] | activation [3] 3.49% [at 6.97 µM] | activation [4] -1.23% [at 5.23 µM] | activation [5] 6.15% [at 5.99 µM] | activity change, negative = cytotoxicity [6] 4.31% [at 5.99 µM] | activity change, negative = cytotoxicity [7] 3.51% [at 5.99 µM] | activity change, negative = cytotoxicity [14] 2.96% [at 5.99 µM] | activity change, negative = inhibition [17] -1.06% [at 8.39 µM] | activity change, negative = inhibition [12] 0.292% [at 8.39 µM] | activation [13] 0% [at 8.39 µM] | activity change, negative = inhibition [18] -3.37% [at 8.38 µM]

C[C@H](CS)C(=O)N1CCC[C@H]1C(=O)O
inactive: Potency [1] | Potency [2] | Potency [3] | Potency [4] | Potency [5] | Potency [6] | Potency [7] | Potency [14] | Potency [8] | Potency [16] | Potency [17] | Potency [19] | Potency [13] | Potency [18]

c1ccc(Cc2ccccc2)cc1
inactive: Potency [1] | Potency [2] | Potency [3] | Potency [4] | Potency [5] | Potency [6] | Potency [7] | Potency [8] | Potency [15] | Potency [9] | Potency [10] | Potency [11] | Potency [16] | Potency [17] | Potency [18]

CC1=C(C/C=C(\C)CCC[C@H](C)CCC[C@H](C)CCCC(C)C)C(=O)c2ccccc2C1=O
inactive: Potency [1] | Potency [2] | Potency [3] | Potency [4] | Potency [5] | Potency [6] | Potency [14] | Potency [8] | Potency [15] | Potency [9] | Potency [10] | Potency [11] | Potency [16] | Potency [17] | Potency [12] | Potency [13] | Potency [18]

c1ccc2sc(SSc3nc4ccccc4s3)nc2c1
inactive: activity change, negative = cytotoxicity [1] 22.3% [at 19 µM] | activity change [2] -1.6% [at 11.8 µM, hits give high values] | activation [3] 4.25% [at 15.8 µM] | activation [4] 0.255% [at 11.8 µM] | activation [5] -0.548% [at 13.6 µM] | activity change, negative = cytotoxicity [7] 0.0229% [at 13.5 µM] | activity change, negative = cytotoxicity [14] -1.21% [at 13.5 µM] | activation [8] 0.366% [at 13.5 µM] | activation [16] -0.0759% [at 19 µM] | activity change, negative = inhibition [17] 0.327% [at 18.9 µM] | activity change, negative = inhibition [12] 1.66% [at 19 µM] | activation [19] 0.998% [at 19 µM] | activation [13] 10.5% [at 19 µM] | activity change, negative = inhibition [18] 5.58% [at 18.9 µM]

Cc1ccc(C#N)cc1
inactive: Potency [1] | Potency [2] | Potency [3] | Potency [4] | Potency [6] | Potency [7] | Potency [14] | Potency [15] | Potency [9] | Potency [10] | Potency [11] | Potency [16] | Potency [17] | Potency [12] | Potency [13] | Potency [18]

CC1(C)C(=O)N(Br)C(=O)N1Br
inactive: Potency [1] | Potency [2] | Potency [3] | Potency [4] | Potency [5] | Potency [6] | Potency [7] | Potency [14] | Potency [8] | Potency [9] | Potency [10] | Potency [11] | Potency [16] | Potency [17] | Potency [12] | Potency [19] | Potency [13] | Potency [18]
